Screens: PubChem BioAssay, National Center for Advancing Translational Sciences (NCATS)
KB-3-1 cytotox: qHTS assay for MDR1-selective chemotherapeutics: Primary screen using the parental adenocarcinoma cell KB-3-1. KB-3-1 viability, CellTiter-Glo ATP luminescence, 72 h. 400,000 tested, 1.4% active. Potency, µM (series often up to 46.1 µM), usual class: cytotoxic; note: nearly all actives have a fitted effect of over 60% in size
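Here the drug-naive KB-3-1 line serves as comparator for MDR sub-line selectivity; cells received compound titrations, 72 h at 37 °C, then CellTiter-Glo readout.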
DT40 TDP1 CPT: qHTS for Inhibitors of human tyrosyl-DNA phosphodiesterase 1 (TDP1): qHTS in cells in presence of CPT. chicken DT40 Tdp1-/-;hTDP1 cells + 20 nM CPT, ATP luminescence, 48 h. Potency, µM (titrated, usually from 46.2 µM), actives largely listed as inhibitors. 420,000 tested, 12% active; note: nearly all actives have a fitted effect of over 55% in size
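Chicken DT40 Tdp1-/- cells complemented with human TDP1, 400 cells/well, exposed to compounds plus 20 nM camptothecin for at least 48 h at 37 C; viability read as ATP content by CellTiter-Glo luminescence.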
TDP1 cell noCPT: qHTS for Inhibitors of human tyrosyl-DNA phosphodiesterase 1 (TDP1): qHTS in cells in absence of CPT | Potency, µM (series often up to 46.2 µM), usual class: inhibitors | DT40 Tdp1-/- hTDP1 cells, no CPT, ATP luminescence, 48 h | 420,000 tested, 15% active | AID 686978, 2013; note: nearly all actives have a fitted effect of over 55% in size
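No-CPT arm: Tdp1-/-;hTDP1 DT40 cells (400/well) plus compounds, incubated ≥48 hr at 37 °C. Readout CellTiter-Glo luminescence.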
HT1080 IDH1KD tx: qHTS for induction of synthetic lethality in tumor cells producing 2HG: qHTS for the HT-1080-IDH1KD cell line | HT-1080 IDH1 knockdown viability, ATP luminescence, 48 h | Potency, µM (titrated, usually from 46.1 µM), hits mostly cytotoxic | 360,000 tested, 2% active | AID 686971, 2013
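Viability of IDH1-knockdown HT-1080 fibrosarcoma cells was assessed by CellTiter-Glo after 48 h at 37 °C with titrated compound; concentration-effect curves were classified by fit quality and response size.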
HT1080-NT tox: qHTS for induction of synthetic lethality in tumor cells producing 2HG: qHTS for the HT-1080-NT fibrosarcoma cell line. HT-1080-NT fibrosarcoma viability, CellTiter-Glo ATP luminescence, 48 h. Potency, µM (highest dose often 46.1 µM), hits mostly cytotoxic. 360,000 tested, 1.6% active;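 note: NT is the 2HG producing partner of a matched IDH1 knockdown line; nearly all actives have a fitted effect of over 55% in size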
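A 48-hour cytotoxicity screen used HT-1080-NT cells plated 2 hours before compound delivery. ATP-based CellTiter-Glo luminescence measured viability, normalized to DMSO and no-cell controls.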
KB-V1 MDR tox: qHTS assay for MDR1-selective chemotherapeutics: Primary screen using the drug-selected MDR subline cells KB-V1. 400,000 tested, 3.4% active. AID 1347076, 2019. KB-V1 MDR cells viability, CellTiter-Glo, 72 h. Potency, µM (top dose mostly 46.1 µM), most hits filed as cytotoxic; note: nearly all actives have a fitted effect of over 60% in size
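KB-V1, DMEM (no phenol red) + 10% FBS; cpd pin-transferred, titration series; 72 h, 37 degrees C; CellTiter-Glo, luminescence. Data normalized, curve-fit.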
Hits are given with their value; i = inactive; ? = inconclusive; nt = no result given; [ ] = dose if it differs, or a comment. Hits are enriched below; roughly 19% of the tested compounds scored in any of these assays. Calls come from the whole dose curve; as a rule, active = well fitted curve in the direction sought with a large enough effect; inconclusive = small, poorly fitted or top-dose-only effect, or another doubt; inactive = no such curve, though single readings can be large; an effect the other way counts as inactive or inconclusive.

SMILES | KB-3-1 cytotox | DT40 TDP1 CPT | TDP1 cell noCPT | HT1080 IDH1KD tx | HT1080-NT tox | KB-V1 MDR tox
O=C(N/C=C/c1ccccc1)c1cccc([S+](=O)([O-])Nc2ccccc2F)c1 | i | nt | nt | nt | nt | ?
Cc1ccc(C(=O)CC(=O)c2ccc(C)cc2O)cc1 | ? | ? | 18µM | ? | i | i
Cc1ccc(NS(=O)(=O)c2cc3c(cc2C)OCC(=O)N3)cc1C | i | nt | nt | nt | nt | ?
CC1(C(=O)Nc2ccccc2Br)CCN1C(=O)Cc1ccc(Cl)cc1Cl (stereo unspecified) | i | 23.1µM | 16.4µM | i | i | i
CCn1ccnc1CN(C)Cc1nc(CCC(C)C)no1 | i | i | i | i | i | ?
OC1(c2ccc(Br)cc2)CCNCC1 | i | ? | i | ? | 22µM | i
COc1cc(C(CC(=O)Nc2ccc(Cl)cn2)N2Cc3ccccc3C2=O)cc(OC)c1OC (stereo unspecified) | i | ? | ? | i | i | i
O=C1c2cccc3c(N4CCCCC4)ccc(c23)C(=O)N1c1ccccc1O | i | 13µM | 20.6µM | i | i | i
Cc1nn(-c2ccccc2Cl)c(Cl)c1/C=N/Nc1nc2ccccc2s1 | ? | ? | 12µM | ? | ? | i
CCCn1nc2cc(C(=O)NCCc3cccs3)ccc2c1OCC | i | i | 18µM | i | i | i
NC(=S)N/N=C/c1cccc(Br)c1 | ? | ? | ? | i | i | 8.2µM
Cc1ccc2c(c1)c1c(n2CC(O)CNC2CCCC2)CCCC1 (stereo unspecified) | ? | ? | ? | i | ? | 21µM
CCOc1ccccc1NC(=O)C1CCCN(S(=O)(=O)c2ccc(OC)c(C)c2)C1 (stereo unspecified) | i | ? | 16.4µM | i | i | i
COc1cc(-c2oc3cc(O)ccc3c(=O)c2O)ccc1O | nt | 21µM | ? | nt | nt | nt
COc1ccc([N+](=O)[O-])c(C=CC(=O)c2ccccn2)c1 | ? | 5.17µM | 2.31µM | ? | ? | ?
CCc1nc2ccccc2c(C(=O)OCC(=O)C(C)(C)C)c1C | i | ? | 18µM | i | i | ?
CCOC(=O)C1CCN(Cc2cc(Cl)c3ccccc3c2O)CC1 | i | 18µM | ? | 26µM | ? | i
Cc1cc(C)c(S(=O)(=O)NCc2ccccn2)c(C)c1 | i | i | i | i | i | ?
CCN(CC)S(=O)(=O)c1ccc(C)c(NC(=O)COC(=O)CN2C(=O)NC(C)(C)C2=O)c1 | i | i | i | i | i | i
Cc1oc(-c2ccc(C(=O)NCc3ccccc3)cc2)nc1CN1CCc2ccccc21 | i | ? | 20.6µM | nt | nt | i
COc1ccc(-n2nc3c(c2NC(=O)COc2ccccc2F)CS(=O)(=O)C3)cc1 | i | i | i | i | i | i
CC(=O)NCc1nc2ccccc2n1Cc1ccccc1C | i | i | i | i | i | i
COC(=O)c1ccc2nc(-c3ccc(OC)c(OC)c3)c(Cc3cccc(F)c3)n2c1 | i | 12µM | 13µM | ? | i | i
CC(=O)Nc1ccc(/C=N/NC(=S)NC(C)C)cc1 | i | ? | i | i | i | i
CCCCn1c(SCC(=O)Nc2nnc(CC)s2)nc2ccccc2c1=O | i | i | i | i | i | ?
SMILES | KB-3-1 cytotox | DT40 TDP1 CPT | TDP1 cell noCPT | HT1080 IDH1KD tx | HT1080-NT tox | KB-V1 MDR tox
CCOC(=O)c1c(C)n(-c2ccccc2)c2ccc(OC(=O)c3ccccc3)cc12 | nt | ? | 16µM | nt | nt | nt
O=C(NCc1ccc(Cl)cc1)c1ccc2oc(=O)n(Cc3ccccc3)c2c1 | i | 21µM | ? | nt | nt | ?
CC(C)c1cc(C(C)C)c(S(=O)(=O)NC(c2ccccn2)C23CC2C3)c(C(C)C)c1 (stereo unspecified) | ? | ? | 16.4µM | ? | ? | i
O=C(C[n+]1ccccc1Br)c1ccc(-c2ccccc2)cc1 | i | ? | i | nt | nt | ?
COc1ccc(NC(=O)c2c(-c3ccc(C)cc3)nnc3ccccc23)cc1OC | i | i | i | nt | nt | i
Cc1ccc(S(=O)(=O)N2C[C@@H]3[C@H]4CC[C@H](C4)[C@@H]3[C@@H](C)[C@H]2c2ccco2)cc1 | i | 15µM | 15µM | i | i | i
CC(Oc1ccc2c3c(c(=O)oc2c1)CCCC3)C(=O)NCC(O)c1ccccc1 (stereo unspecified) | i | i | ? | i | i | ?
COc1cc(C)c(S(=O)(=O)Nc2cccc(-c3ccc(N4CCCC4)nn3)c2)cc1C | i | ? | i | nt | nt | i
Cc1ccc(NC(=O)/C(C#N)=C(\N)C(Cl)(Cl)Cl)nc1 | 18µM | 0.58µM | 2.1µM | ? | ? | ?
CC1CCCN(C(=O)c2cccc(S(=O)(=O)N3CCCc4ccccc43)c2)C1 (stereo unspecified) | i | 10µM | 10µM | i | i | i
CC(=O)c1c(C)[nH]c(C(=O)Nc2cccc(C)c2C)c1C | i | i | i | i | i | i
COc1ccc(OCCn2c(C)nc3ccccc32)cc1 | ? | ? | ? | i | i | ?
Cc1cccc(C)c1-n1nnnc1C(c1ccnc2ccccc12)N1CCCC1 (stereo unspecified) | i | ? | ? | i | i | ?
COc1ccc(S(=O)(=O)N2CCN(C(=O)c3c(C)nn(-c4ccccc4)c3Cl)CC2)cc1 | i | ? | 23µM | i | i | ?
Fc1ccc(Cn2cc(C(=S)N3CCOCC3)c3ccccc32)cc1 | i | ? | ? | i | i | i
COc1ccccc1C(=O)NCCC(=O)Nc1nc2ccccc2[nH]1 | i | i | ? | i | i | i
COc1cc2c(NC3CCN(C)CC3)nc(N3CCCN(C)CC3)nc2cc1OCCN(C)CCN(C)C | i | i | i | nt | nt | i
N=c1n(CC(=O)c2cccs2)c2ccccc2n1Cc1ccccc1 | ? | 16µM | 16µM | i | i | i
